From PubChem BioAssay (NCI)
About 83,000 compounds went through this panel and 20% of them were active in at least one assay; those are over-represented in the sample as a whole.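 The endpoint reported here, percent growth, reads 100 for growth as untreated, 0 for no net growth and -100 for all cells dead.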 Values without a mark were called inactive. Activity calls are given as the source filed them. How the source made its calls: active means growth percent below 10; inactive means the rest.

Assays:
Test in all cases: NCI-60 one-dose screen, 48 h (100 = growth as untreated, 0 = no growth, -100 = all killed)
NCI-H23 lung = details: 10 µM unless noted
NCI-H226 lung = details: 10 µM unless noted
NCI-H322M lung = details: 10 µM unless noted
HOP-62 NSCLC = details: 10 µM unless noted
NCI-H460 lung = details: 10 µM unless noted
786-0 renal = details: 10 µM unless noted
MDA-MB-231 breast = details: 10 µM unless noted
SF-268 CNS = details: 10 µM unless noted
SF-539 CNS = details: 10 µM unless noted
M14 melanoma = details: 10 µM unless noted
HCT-15 colon = details: 10 µM
U251 CNS = details: 10 µM unless noted
UACC-62 melanoma = details: 10 µM unless noted
SK-MEL-28 melanoma = details: 10 µM unless noted
UO-31 renal = details: 10 µM unless noted
OVCAR-5 ovarian = details: 10 µM unless noted
MDA-MB-435 melanoma = details: 10 µM unless noted
SW-620 colon = details: 10 µM unless noted
MCF7 breast = details: 10 µM unless noted
KM12 colon = details: 10 µM unless noted

Row | Structure (SMILES) | growth (NCI-H23 lung) | growth (NCI-H226 lung) | growth (NCI-H322M lung) | growth (HOP-62 NSCLC) | growth (NCI-H460 lung) | growth (786-0 renal) | growth (MDA-MB-231 breast) | growth (SF-268 CNS) | growth (SF-539 CNS) | growth (M14 melanoma) | growth (HCT-15 colon) | growth (U251 CNS) | growth (UACC-62 melanoma) | growth (SK-MEL-28 melanoma) | growth (UO-31 renal) | growth (OVCAR-5 ovarian) | growth (MDA-MB-435 melanoma) | growth (SW-620 colon) | growth (MCF7 breast) | growth (KM12 colon)
1 | O=C(CCl)NCNC(=O)CCl | 97.8% | 112% | 100% | 97.2% | 103% | 107% | 99.7% | 98.1% | 101% | 91.5% | 91.4% | 87.9% | 82% | 93.7% | 93.5% | 115% | 93.9% | 100% | 85.1% | 104%
2 | CO[C@@H]([CH2][Hg][S]C#N)[C@@H]([CH2][Hg][S]C#N)OC | 92.3% | 106% | 101% | 99.8% | 127% | 120% | 96.1% | 100% | 125% | 81.3% |  |  | 88.9% | 104% | 94.6% | 107% | 98.7% | 22.3% | 31% | 107%
3 | C[C@@H]1CC[C@@H]2[C@@H]1[C@H](OC(=O)/C=C/C1CCCCC1)[C@]1(C3CCCCC3)C[C@@H](OC(=O)CO)[C@@]2(C)O1 | 71.5% | 56.9% | 85.6% | 69.7% | 64.2% | -10.1% (active) | 61.5% | 39.6% | 95.9% | 65.2% | 48.4% | 60.2% | 69.5% | 74.5% | -44.2% (active) | 101% | 72.9% | 66.4% | 40.2% | 56%
4 | CCOC(=O)/C=C(\C)Nc1ccc(N/C(C)=C/C(=O)OCC)c2c1Oc1ccccc1O2 | 89.7% | 93.2% | 110% | 117% | 122% | 88.2% | 79% | 107% | 105% | 107% | 100% | 99.2% | 92.3% | 114% |  | 106% | 101% | 99.4% | 93.7% | 97.6%
5 | CCC[CH2][Sn]([CH2]CCC)([CH2]CCC)[O]C(=O)CC | -87.1% (active) | -58.9% (active) | -95.2% (active) | -88.9% (active) | -84.1% (active) | -94.5% (active) | -79.4% (active) | -97.3% (active) | -85.1% (active) | -91.4% (active) | -72.9% (active) | -84.6% (active) | -90% (active) | -98.3% (active) | -90.4% (active) | -91.2% (active) | -89.3% (active) | -84.8% (active) | -82.1% (active) | -93.2% (active)
6 | CC1=C(SCCC(=O)OCC(=O)NCCC[Te]c2ccccc2)C(=O)c2ccccc2C1=O | -33.6% (active) | -4.17% (active) | -13.3% (active) | -49.1% (active) | -43.1% (active) | 23.2% | -34.5% (active) | -13.1% (active) | -60.3% (active) | -52.4% (active) | 10.4% | -5.81% (active) | 2.51% (active) | -11.4% (active) | -0.644% (active) | -0.604% (active) | 4.67% (active) | 22.1% | 3.85% (active) | 2.96% (active)
7 | c1cnc2c(c1)ccc1ncccc12 | 121% | 100% | 123% | 103% | 108% | 105% | 108% | 96.4% | 106% | 91% | 110% | 105% | 94.6% | 205% | 93.2% | 148% | 113% | 144% | 107% | 107%
8 | CCC1([N+](=O)[O-])COP(=O)(NCc2cccnc2)OC1 (configuration not stated) | 115% | 99.9% | 111% | 103% | 104% | 96.4% | 111% | 106% | 106% | 109% | 104% | 107% | 105% | 113% | 91.1% | 99.7% | 117% | 105% | 115% | 103%
